# PubChem BioAssay AID602364 (National Center for Advancing Translational Sciences (NCATS), 2012)
# Records with an inconclusive call do not appear. Calls of active or inactive are those of the source. Calls follow the shape of the dose curve; as a rule, active = well fitted inhibition curve with a large enough effect; inconclusive = small, poorly fitted or top-dose-only effect; inactive = flat fitted curve, though single readings scatter.
# Molecular target: Luciferin 4-monooxygenase (Photinus pyralis) (UniProt P08659)
# Assay: FLuc inhibitory activity for the follow-up compounds in a biochemical assay with 1mM ATP
# Settings: purified P. pyralis luciferase, luminescence; series mostly up to 57.5 µM; activity change, negative = inhibition: at the top concentration
# Excerpt: NCGC Assay Overview: Firefly (Photinus pyralis) luciferase is one of the most commonly used transcriptional reporters. It is considered one of the more dynamically responsive reporters - that is, responsive to changes in reporter transcription - as it requires no post-translational modifications and is enzymatically active directly after protein synthesis (Wood, 1998). With no endogenous expression in mammalian cells and without the requirement of external excitation, it offers very little background signal, thus generally providing excellent signal to background for most assays. Previous profiling work to determine the prevalence of compounds that affect FLuc enzymatic activity (PubChem AID 411) identified that ~3% of the MLSMR library (then at ~72K) inhibited FLuc. […] Of the compounds identified in this profile that inhibited FLuc, 151 compounds were selected for further analysis, in an effort to better understand their mode of inhibiting FLuc. The assay described here was to determine the activity of the compounds in a FLuc assay that contained a KM concentration of D-luciferin and a high concentration (1mM) of ATP.
# NCGC Assay Protocol Summary: Reagents: 50mM Tris acetate, pH 7.5; 10mM Mg acetate; 10uM D-luciferin (Sigma #L9504); 1mM ATP; 0.01% Tween-20; 0.05% BSA; 10nM P. pyralis luciferase (Sigma #L9506) Control compounds used were two known firefly luciferase inhibitors (3-(5-(3-chlorophenyl)-1,2,4-oxadiazol-3-yl)benzoic acid and 5-(2-fluorophenyl)-3-phenyl-1,2,4-oxadiazole), and DMSO. Three microliters containing firefly luciferase substrates in buffer (final concentrations: 50mM Tris acetate, pH 7.5, 10mM Mg acetate, 0.01% Tween-20, 0.05% BSA, 10uM D-luciferin, 1mM ATP) are dispensed into each well of a Greiner white, solid-bottom 1536-well format plate using a flying reagent dispenser (FRD). These assay plates were then treated with 23nL of compound or DMSO using a Kalypsys pin tool, which allows for delivery of a 12-point intraplate titration of each compound to the assay plate (quantitative HTS), with a final compound concentrations ranging from approximately ~60uM to 0.3nM. One microliter of firefly luciferase in […] Tris-acetate buffer was then delivered by FRD to each well for a final enzyme concentration of 10nM. Luciferase activity was then measured using a ViewLux CCD imager (PerkinElmer), with an average exposure time of 2-30 seconds (2X binning, medium/high gain).
# Sequence of Luciferin 4-monooxygenase (Photinus pyralis) (P08659 whole entry, looked up): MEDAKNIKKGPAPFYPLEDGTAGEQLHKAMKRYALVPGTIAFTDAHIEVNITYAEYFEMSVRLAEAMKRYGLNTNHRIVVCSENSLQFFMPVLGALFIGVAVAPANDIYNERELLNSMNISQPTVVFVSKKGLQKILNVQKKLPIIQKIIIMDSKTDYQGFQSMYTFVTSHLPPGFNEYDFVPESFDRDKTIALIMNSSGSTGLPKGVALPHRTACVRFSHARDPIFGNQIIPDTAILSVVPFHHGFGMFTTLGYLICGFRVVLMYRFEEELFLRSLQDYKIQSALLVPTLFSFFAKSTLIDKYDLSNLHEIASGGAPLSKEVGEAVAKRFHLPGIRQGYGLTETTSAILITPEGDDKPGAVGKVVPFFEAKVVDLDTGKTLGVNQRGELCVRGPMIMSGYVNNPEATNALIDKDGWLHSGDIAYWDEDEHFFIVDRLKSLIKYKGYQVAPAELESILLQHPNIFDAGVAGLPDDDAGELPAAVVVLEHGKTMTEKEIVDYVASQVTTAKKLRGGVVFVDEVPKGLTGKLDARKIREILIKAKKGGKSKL
SMILES,Potency,"activity change, negative = inhibition"
O=C(Nc1ccccc1C(=O)O)c1cccc(C(=O)Nc2ccccc2C(=O)O)c1,11.6 µM (active),–
O=C(O)c1cccc(NC(=O)c2ccc(COc3ccc(Cl)cc3)cc2)c1,3.66 µM (active),–
O=C(Nc1ccccc1-c1nc2ccccc2s1)c1cccnc1,36.6 µM (active),–
COc1ccc2nc(NC(=O)CCc3ccc(OC)c(OC)c3)sc2c1,–,5.86% (inactive)
CCOc1ccc2nc(NC(=O)c3ccccn3)sc2c1,0.13 µM (active),–
Oc1ccc(-c2nc3ccccc3s2)c(O)c1,2.59 µM (active),–
Nc1ccccc1-c1nc2ccccc2s1,2.91 µM (active),–
Cc1ccc(S(=O)(=O)N2CCN(C(=O)c3ccccc3-c3nc4ccccc4s3)CC2)c(C)c1,–,-5.52% (inactive)
O=C(O)c1cccc(NC(=O)c2cccc(S(=O)(=O)N3CCc4ccccc43)c2)c1,18.3 µM (active),–
CCOc1ccc2nc(NC(=O)c3ccccc3)sc2c1,0.0919 µM (active),–
Cc1ccc2nc(-c3ccc(NC(=O)CN4CCN(C(=O)c5ccco5)CC4)cc3)sc2c1,4.11 µM (active),–
O=C(Nc1ccccc1C(=O)O)c1cc(S(=O)(=O)Nc2ccccc2)ccc1Cl,–,-5.54% (inactive)
O=C(Nc1ccccc1C(=O)O)c1ccc(NC(=O)C2CCCCC2)cc1,32.6 µM (active),–
Cc1ccccc1C(=O)Nc1cccc(C(=O)Nc2ccccc2C(=O)O)c1,32.6 µM (active),–
Cc1ccc(C(=O)O/N=C(\N)c2ccccn2)c(Cl)c1,0.0046 µM (active),–
CC(C)c1ccc(C(=O)Nc2ccc(-c3nc4ccccc4s3)c(Cl)c2)cc1,–,-15.3% (inactive)
O=C(Nc1ccccc1C(=O)O)c1cc(S(=O)(=O)Nc2cccc(F)c2)ccc1Cl,–,-5.57% (inactive)
O=C(Nc1ccccc1C(=O)O)c1ccc(NC(=O)C2CCCO2)cc1 (stereo not given),20.6 µM (active),–
CC(C)C(=O)Nc1cccc(C(=O)Nc2ccccc2C(=O)O)c1,11.6 µM (active),–
O=C(Nc1cccc(-c2nc3ccccc3s2)c1)C1=COCCO1,25.9 µM (active),–

SMILES,Potency,"activity change, negative = inhibition"
O=C(Nc1ccccc1C(=O)O)c1cccc(NC(=O)c2ccccc2Cl)c1,20.6 µM (active),–
CCOc1c(Cl)cc(C(=O)Nc2ccccc2C(=O)O)cc1Cl,18.3 µM (active),–
CCOc1ccc2nc(NC(=O)c3cc([N+](=O)[O-])ccc3N3CCOCC3)sc2c1,–,0% (inactive)
Cc1c(NS(C)(=O)=O)cccc1-c1nc2ccccc2s1,10.3 µM (active),–
COc1ccccc1C(=O)Nc1ccc(C(=O)O)cc1,–,-2.29% (inactive)
Cc1ccc(C(=O)Nc2cccc(C(=O)O)c2)cc1,0.651 µM (active),–
O=C(O)c1cccc(NC(=O)c2ccc(Cl)c(S(=O)(=O)N3CCCCCC3)c2)c1,0.366 µM (active),–
O=C(Nc1ccccc1C(=O)O)c1cccc(S(=O)(=O)N2CCCC2)c1,16.3 µM (active),–
COc1ccc(NS(=O)(=O)c2cccc(C(=O)Nc3ccccc3C(=O)O)c2)cc1,–,-2.81% (inactive)
COc1cccc(-c2nc3ccccc3s2)c1,0.326 µM (active),–
O=C(O)c1ccc(NC(=O)c2ccccc2NC(=O)c2ccccc2Cl)cc1,–,-2.01% (inactive)
COc1ccc(-c2nc3ccccc3s2)cc1NC(=O)c1ccc(F)cc1,–,-4.53% (inactive)
O=C(Nc1cccc(-c2nc3ccccc3s2)c1)c1cc(-n2cnnc2)ccc1Cl,9.19 µM (active),–
COc1ccc2nc(NC(=O)c3ccc(S(=O)(=O)N4CCCC(C)C4)cc3)sc2c1 (stereo not given),–,2.45% (inactive)
O=C(Nc1c(Cl)cc(Cl)cc1-c1nc2ccccc2s1)c1ccc(Br)o1,–,-1.44% (inactive)
Cc1ccc(C(=O)O/N=C(\N)c2ccccn2)cc1,0.0073 µM (active),–
O=C(Cc1ccccc1)Nc1ccccc1C(=O)Nc1ccc(C(=O)O)cc1,–,2.57% (inactive)
Cc1ccc2nc(-c3ccc(N)cc3)sc2c1,0.0231 µM (active),–
O=C(O)c1cccc(NC(=O)c2cccc(NC(=O)C3CCCO3)c2)c1 (stereo not given),4.11 µM (active),–
COc1cc(OC)cc(-c2nc3ccccc3s2)c1,4.11 µM (active),–
